These results are taken from PubChem BioAssay AID602400 (Sanford-Burnham Center for Chemical Genomics, 2012).

Values without a mark were called inactive. The source made the active and inactive calls. How the calls were made is not given here.

A short description of this test: off-target activity on Bfl-1 – biochemical, set 4, counter-screen for UBC13 polyubiquitination inhibitor project, SAR follow-up (AID 602400). The note with it: Bfl-1 counterscreen for UBC13 inhibitors. (A counterscreen serves to expose hits that act by an unwanted route or on another target.)
The term IC50 denotes the concentration needed to halve the response being measured. Take `Cc1cccc(N2CCN(CCCNC(=O)C3CCCN(c4ncnc5c4nc4n5CCCCC4)C3)CC2C)c1` (stereo not drawn): the IC50 is more than 100 µM.

On to `Cc1cc(Cl)ccc1NC(=O)C1CCN(c2ncnc3c2nc2n3CCCCC2)CC1`, for which the IC50 was more than 100 µM.

Regarding `O=C(NCc1ccc(Cl)c(Cl)c1)C1CCCN(c2ncnc3c2nc2n3CCCC2)C1` (stereo not drawn), the IC50 is more than 100 µM.

For `O=C(NCC1CCN(Cc2ccccc2Cl)CC1)C1CCCN(c2ncnc3c2nc2n3CCCC2)C1` (stereo not drawn), the IC50 was more than 100 µM.

On to `O=C(NCc1ccc(Cl)c(Cl)c1)C1CCN(c2ncnc3c2nc2n3CCCC2)CC1`, for which the IC50 is more than 100 µM.

Consider `O=C(NCC1CCN(Cc2cccc(Cl)c2)CC1)[C@@H]1CCCN(c2ncnc3c2nc2n3CCCC2)C1`, for which the IC50 was more than 100 µM.

With `Cc1ccccc1CN1CCC(CNC(=O)C2CCCN(c3ncnc4c3nc3n4CCCCC3)C2)CC1` (stereo not drawn), the IC50 was more than 100 µM.

For the compound `O=C(NCc1cccc(Cl)c1)C1CCN(c2ncnc3c2nc2n3CCCCC2)CC1`, the IC50 was more than 100 µM.

As to `Cc1cccc(NC(=O)C2CCN(c3ncnc4c3nc3n4CCCCC3)CC2)c1`, the IC50 was more than 100 µM.

Regarding `O=C(NCCCN1CCN(c2ccc(F)cc2)CC1)C1CCCN(c2ncnc3c2nc2n3CCCCC2)C1` (stereo not drawn), the IC50 is more than 100 µM.

Consider `COc1ccccc1N1CCN(CCCNC(=O)C2CCCN(c3ncnc4c3nc3n4CCCCC3)C2)CC1` (stereo not drawn), for which the IC50 was more than 100 µM.

Turning to `Cc1ccc(C)c(CN2CCC(CNC(=O)C3CCCN(c4ncnc5c4nc4n5CCCCC4)C3)CC2)c1` (stereo not drawn), the IC50 was more than 100 µM.

`O=C(NCC1CCN(Cc2ccccc2F)CC1)C1CCCN(c2ncnc3c2nc2n3CCCCC2)C1` (stereo not drawn): the IC50 was more than 100 µM.

On to `O=C(NCC1CCN(Cc2ccc(F)cc2)CC1)C1CCCN(c2ncnc3c2nc2n3CCCCC2)C1` (stereo not drawn), for which the IC50 is more than 100 µM.

Regarding `Cc1ccc(NC(=O)C2CCN(c3ncnc4c3nc3n4CCCCC3)CC2)cc1C`, the IC50 is more than 100 µM.

Take `COc1cc(OC)c(NC(=O)C2CCN(c3ncnc4c3nc3n4CCCCC3)CC2)cc1Cl`: the IC50 is more than 100 µM.

In the case of `O=C(NCCCN1CCN(c2ccccc2)CC1)C1CCCN(c2ncnc3c2nc2n3CCCCC2)C1` (stereo not drawn), the IC50 was more than 100 µM.

For the compound `O=C(NCC1CCN(Cc2cccc(Cl)c2)CC1)C1CCCN(c2ncnc3c2nc2n3CCCC2)C1` (stereo not drawn), the IC50 was more than 100 µM.

On to `Cc1ccc(NC(=O)C2CCN(c3ncnc4c3nc3n4CCCCC3)CC2)cc1Br`, for which the IC50 is more than 100 µM.

In the case of `CCCN1CCN(C(=O)C2CCN(c3ncnc4c3nc3n4CCCCC3)CC2)CC1`, the IC50 is more than 100 µM.

Consider `COc1cc(Cl)c(C)cc1NC(=O)C1CCN(c2ncnc3c2nc2n3CCCCC2)CC1`, for which the IC50 was more than 100 µM.

With `O=C(C1CCN(c2ncnc3c2nc2n3CCCCC2)CC1)N1CCC(Cc2ccccc2)CC1`, the IC50 is more than 100 µM.

For `CN(CCNC(=O)C1CCN(c2ncnc3c2nc2n3CCCCC2)CC1)Cc1ccccc1`, the IC50 was more than 100 µM.

Consider `O=C(C1CCN(c2ncnc3c2nc2n3CCCCC2)CC1)N1CCN(c2ccccn2)CC1`, for which the IC50 is more than 100 µM.

As for `Cc1ccc(NC(=O)C2CCN(c3ncnc4c3nc3n4CCCC3)CC2)cc1F`, the IC50 is more than 100 µM.

Regarding `CC1CCCC(C)N1CCCNC(=O)C1CCCN(c2ncnc3c2nc2n3CCCCC2)C1` (stereo not drawn), the IC50 was more than 100 µM.

Take `Cc1cc(C)cc(NC(=O)C2CCCN(c3ncnc4c3nc3n4CCCC3)C2)c1` (stereo not drawn): the IC50 is more than 100 µM.

For the compound `Cc1cc(C)cc(NC(=O)C2CCN(c3ncnc4c3nc3n4CCCCC3)CC2)c1`, the IC50 is 72.9 µM (active).

In the case of `Cc1ccc(NC(=O)C2CCN(c3ncnc4c3nc3n4CCCCC3)CC2)cc1Cl`, the IC50 was more than 100 µM.

For `Cc1ccc(NC(=O)C2CCCN(c3ncnc4c3nc3n4CCCC3)C2)cc1C` (stereo not drawn), the IC50 is more than 100 µM.

In the case of `O=C(NCC1CCN(Cc2ccc(Cl)cc2)CC1)C1CCCN(c2ncnc3c2nc2n3CCCC2)C1` (stereo not drawn), the IC50 is 76.8 µM (active).

`O=C(Nc1cc(F)ccc1F)C1CCN(c2ncnc3c2nc2n3CCCCC2)CC1`: the IC50 is more than 100 µM.

As for `O=C(NCc1cccc(Cl)c1)C1CCCN(c2ncnc3c2nc2n3CCCC2)C1` (stereo not drawn), the IC50 was more than 100 µM.

As for `Cc1cccc(NC(=O)C2CCN(c3ncnc4c3nc3n4CCCCC3)CC2)c1C`, the IC50 is more than 100 µM.

On to `Cc1ccc(NC(=O)C2CCCN(c3ncnc4c3nc3n4CCCC3)C2)cc1Br` (stereo not drawn), for which the IC50 was more than 100 µM.

In the case of `Cc1cccc(NC(=O)C2CCCN(c3ncnc4c3nc3n4CCCC3)C2)c1` (stereo not drawn), the IC50 is more than 100 µM.

On to `O=C(NCC1CCN(Cc2ccc(Cl)cc2)CC1)C1CCCN(c2ncnc3c2nc2n3CCCCC2)C1` (stereo not drawn), for which the IC50 was more than 100 µM.

In the case of `O=C(C1CCN(c2ncnc3c2nc2n3CCCCC2)CC1)N1CCN(c2ccc(F)cc2)CC1`, the IC50 was more than 100 µM.
